# Data published in PubChem BioAssay AID1220 (Sanford-Burnham Center for Chemical Genomics, 2008).
# Values joined by “and” are separate entries in the source; they are usually repeats but may differ in a detail not shown here. Identical values can stand only once. Screen size: about 190,000 compounds; about 1,300 (0.68%) were called active. Cut-off read from the data, not from the text of the source: active = inhibition above about 50%; inactive = the rest. The list comes from a sample in which actives are over-represented; it also holds similar structures and randomly drawn compounds. The source holds several records for some structures; these can differ, active in one and inactive in another.
# Target: Mannose-6-phosphate isomerase (Homo sapiens) (UniProt P34949)
# Assay: human PMI inhibitors, high substrate, primary screen, biochemical, fluorescence intensity, high mannose 6-phosphate (AID 1220)
# Details: recombinant PMI enzyme, coupled fluorescence intensity; at 20 µM; stronger effect = higher value
# Sequence of Mannose-6-phosphate isomerase (Homo sapiens) (P34949 whole entry, looked up): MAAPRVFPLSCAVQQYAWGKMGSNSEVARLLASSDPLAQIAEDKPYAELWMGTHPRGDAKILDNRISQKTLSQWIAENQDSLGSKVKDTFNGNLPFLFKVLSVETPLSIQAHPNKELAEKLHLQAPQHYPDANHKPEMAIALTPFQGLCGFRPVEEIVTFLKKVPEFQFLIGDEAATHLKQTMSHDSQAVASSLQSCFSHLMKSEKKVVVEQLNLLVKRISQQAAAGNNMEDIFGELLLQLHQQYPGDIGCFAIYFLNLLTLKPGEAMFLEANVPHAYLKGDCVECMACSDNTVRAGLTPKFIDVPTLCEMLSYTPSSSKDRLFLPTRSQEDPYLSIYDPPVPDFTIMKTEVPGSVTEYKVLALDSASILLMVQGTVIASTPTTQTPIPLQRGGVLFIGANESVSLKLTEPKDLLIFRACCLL
row,Structure (SMILES),inhibition
1,Oc1ccc(N=Cc2ccc(O)c(O)c2)cc1,52.6% (active)
2,O=C(Nc1ccccc1OC(F)F)c1ccccc1,9.2% (inactive)
3,COc1ccc(N=CC2=C(O)c3ccccc3C2=O)cc1,5.6% (inactive)
4,Cc1ccc2nsnc2c1S(=O)(=O)N(Cc1cc2cccc(C)c2[nH]c1=O)CC1CCCO1 (centres undefined),10.3% (inactive)
5,CC(NC(=O)c1cc2ccccc2o1)c1ccccc1 (centres undefined),-9.3% (inactive)
6,COC(=O)c1ccc(NC(=O)COc2ccc(C3C(C#N)=C(N)Oc4c3ccc3ccccc43)cc2OC)cc1 (centres undefined),15.5% (inactive)
7,CC(C)c1ccc(C2CC(=O)N3CN(C)CSC3=C2C#N)cc1 (centres undefined),28.9% (inactive)
8,COc1ccc(CN=CC2=C(O)CC(C)(C)CC2=O)cc1,12.4% (inactive)
9,Cc1csc(=Nc2cccnc2)n1Cc1ccco1,2.8% (inactive)
10,Cn1nc(-c2ccc(Cl)cc2)nc2c(=O)n(C)c(=O)nc1-2,10.6% (inactive)
11,CC1=CC(=O)C(C(C)C)=C/C1=N\OC(=O)c1cccc2nc(C)oc12,9.2% (inactive)
12,Cc1onc(-c2ccccc2)c1C(=O)Oc1cccnc1,-0.5% (inactive)
13,Cc1ccc(N=Cc2ccc(N(C)C)cc2)cc1,9.3% (inactive)
14,O=C(Cc1ccc(Cl)cc1)Nc1cccc(S(=O)(=O)Nc2ccccc2F)c1,10.4% (inactive)
15,COc1ccc2[nH]c(=O)c(CNc3cccc(C)c3)cc2c1,55.1% (active)
16,COCc1cc(C)nc(SCC(=O)Nc2ccccc2C)c1C#N,-4.7% (inactive)
17,COc1ccc(C(C)=O)c2c(O)cccc12,56.5% (active)
18,CC(C)(C)CNc1cc(N2CCOCC2)ccc1[N+](=O)[O-],16.1% (inactive)
19,CC1C(=O)Nc2ccccc2N1C(=O)C1CC1 (centres undefined),-7.6% (inactive)
20,Cc1nn2c(=O)c(NC(=O)c3ccc(Cl)cc3)cnc2s1,0.6% (inactive)
21,NC(=O)NC(=O)CC1S/C(=N/N=C2/NC(=O)CS2)NC1=O (centres undefined),24.9% (inactive)
22,CN(CC(=O)Nc1ccc(N2CCOCC2)cc1)C(=O)C1CCCC1,9.6% (inactive)
23,OC(COCc1ccc(Cl)cc1)CN1CCN(CC(O)COCc2ccc(Cl)cc2)CC1 (centres undefined),-11.7% (inactive)
24,N#CCCCN1C(=O)C(O)(CC(=O)c2ccc3c(c2)OCCO3)c2ccccc21 (centres undefined),11.1% (inactive)

row,Structure (SMILES),inhibition
1,CCOC(=O)c1cccc(NC(=O)CCc2ccccc2)c1,-0.6% (inactive)
2,c1cncc(-c2nnc(-c3cccnc3)nn2)c1,62.4% (active)
3,O=C(Cc1cccc2ccccc12)Nc1ccc(OC(F)F)c(Cl)c1,10% (inactive)
4,O=C(CSc1nc2ccccc2c(=O)n1-c1ccccc1)N1CCc2ccccc2C1,8% (inactive)
5,CCOc1ccc(OCCCCNC(C)(C)C)cc1,58.8% (active)
6,C/C(=N/Nc1nc(-c2ccccc2)cc(-c2ccccc2)n1)c1ccc(N)cc1,3.6% (inactive)
7,c1ccc2[nH]c(-c3ccnc4ccccc34)nc2c1,51.2% (active) and -1.5% (inactive)
8,CC(C)(C)c1nnc(N/N=C/c2ccccc2O)n(N)c1=O,-27.3% (inactive)
9,CCc1ccc(C2C(C#N)=C(N)OC3=C2C(=O)CCC3)s1 (centres undefined),6.1% (inactive)
10,COC(=O)c1ccc(/C=N/NC(=O)CNc2cccc(C)c2)cc1,9.8% (inactive)
11,Cc1onc(-c2c(F)cccc2Cl)c1C(=O)OCC(=O)Nc1c(C)n(C)n(-c2ccccc2)c1=O,-18.7% (inactive)
12,Cc1ccc(NC(=O)CSc2nnc(C(F)(F)F)n2C)cc1[N+](=O)[O-],2.1% (inactive)
13,COC(=O)CC1C(=O)NCCN1Cc1cn(-c2ccc(C)cc2)nc1-c1cccc(C)c1 (centres undefined),52.9% (active)
14,CCCC1C2CN(C(C)C)CC=C2C(C#N)=C(N)C1(C#N)C#N (centres undefined),60.7% (active)
15,CCN(C(=O)COC(=O)c1ccc2[nH]c3c(c2c1)CCCC3)C1CCS(=O)(=O)C1 (centres undefined),-6% (inactive)
16,CC(C)c1ccccc1NC(=S)NCc1ccccc1F,1.9% (inactive)
17,CCN=c1scc(-c2ccco2)n1/N=C/c1ccc(O)cc1,-22.4% (inactive)
18,COc1ccc2c(c1)CCC1C2=NN(/C(C)=C/C(C)=O)C1c1cccc(F)c1 (centres undefined),44.4% (inactive)
19,COCCCn1c(=N)c(C(=O)NCC2CCCO2)cc2c(=O)n3ccccc3nc21 (centres undefined),5.1% (inactive)
20,COc1ccc(-n2c(NC(=O)c3ccc(Br)o3)c(C#N)c3nc4ccccc4nc32)cc1,66.9% (active)
21,CCCc1cc(C(=O)Cc2ccc(C(=O)OCC)o2)c(O)cc1O,-51.6% (inactive)
22,Cc1oc(/N=C/c2ccccc2O)c(C#N)c1C,-16.8% (inactive)
23,CC(=O)Nc1c(S(=O)(=O)c2ccccc2)c2nc3ccccc3nc2n1Cc1ccccc1,7.9% (inactive)
24,COc1ccc(C)cc1-n1c(SCC(=O)Nc2cc(C)on2)nc2ccccc2c1=O,10.8% (inactive)

row,Structure (SMILES),inhibition
1,Cc1cc2c(nn1)CCC/C2=N\O,4% (inactive)
2,COC(=O)c1oc2ccc(OC)cc2c1N,-2.9% (inactive)
3,CCCCCCN1C(=O)C(O)=C(C(C)=O)C1c1ccc(Cl)cc1 (centres undefined),3.1% (inactive)
4,Cc1ccc(N(CC(=O)Nc2ccc(F)c(Cl)c2)S(=O)(=O)c2c(C)noc2C)cc1,11.9% (inactive)
5,COc1ccc(OC)c(-c2c3cc(O)c(=O)cc-3oc3cc(O)c(O)cc23)c1,55.4% (active)
6,Cc1ccc2[nH]c3c(c2c1)CCC3=O,15.5% (inactive)
7,COc1ccc(CNc2oc(Cc3cccc4ccccc34)nc2C#N)cc1,9.4% (inactive)
8,CC(C)CC(=O)NC(=S)Nc1ccc(S(=O)(=O)N2CCCC2)cc1,-1% (inactive)
9,O=C(Nc1cccc(NC(=O)c2cccnc2)c1)c1cccnc1,7.6% (inactive)
10,CC(/C=N/Nc1nc(C)cc(=O)[nH]1)=C\c1ccccc1,-78.9% (inactive)
11,COc1cc(NCCC(=O)c2cccs2)c(OC)cc1Cl,51.4% (active)
12,O=c1c(-c2ccccc2)nc(-c2ccccc2)cn1O,3.4% (inactive)
13,Clc1ccc(CNc2ccccc2NCc2ccc(Cl)nc2)cn1,53.8% (active)
14,CC(=O)c1cccc(N2C(=NC(=O)C(C)C)SC3CS(=O)(=O)CC32)c1 (centres undefined),10.5% (inactive)
15,CCOC(=O)/C(C#N)=C1/C(=O)N(Cc2ccccc2)c2ccccc21,66.7% (active)
16,COc1cc(C2C3=C(Nc4ncnn42)c2ccccc2CC3)cc(OC)c1OC (centres undefined),51.9% (active)
17,O=C(Nc1cccc(S(=O)(=O)N2CCCCC2)c1)c1ccc(OCC2CCCO2)cc1 (centres undefined),2.6% (inactive)
18,Cc1nc2c(n1C1CCCCC1)C(=O)c1ccccc1C2=O,35.4% (inactive)
19,O=C1NC(=Nc2ccccc2)c2ccc([N+](=O)[O-])cc21,-7.3% (inactive)
20,CC(C)c1nccn1S(=O)(=O)c1cccc([N+](=O)[O-])c1,-2.8% (inactive)
21,COc1ccccc1N=Cc1c(C)[nH]n(-c2ccc(C)cc2C)c1=O,11.1% (inactive)
22,COc1ccc2c(c1)Cc1sc(NC(=O)c3ccco3)nc1-2,45.8% (inactive)
23,O=C(COc1cccc(C(F)(F)F)c1)N1CCN(c2ccccc2O)CC1,-5.8% (inactive)
24,O=C(O)C1CC=CCC1C(=O)Nc1cccc(C(=O)N2CCCCC2)c1 (centres undefined),-20.1% (inactive)

row,Structure (SMILES),inhibition
1,COc1ccccc1NC(=O)c1ccc(-c2ccccc2F)o1,-0.4% (inactive)
2,Cc1ccsc1C1C(C#N)=C(N)N(N(C)C)C2=C1C(=O)CCC2 (centres undefined),15.7% (inactive)
3,O=C(N/N=C\c1ccc(-c2ccc([N+](=O)[O-])cc2)o1)C1COc2ccccc2O1 (centres undefined),-8.4% (inactive)
4,CCn1c2ccccc2c2cc(NC(=S)N3CCOCC3)ccc21,3% (inactive)
5,Cc1cc(C)nc(NS(=O)(=O)c2ccc(NC(=O)CN3C(=O)C4CC=CCC4C3=O)cc2)n1 (centres undefined),-7.4% (inactive)
6,Cc1ccc(CSC2=NCCN2C(=O)C2CC2)cc1,-1.1% (inactive)
7,Cc1nn(-c2ccccn2)c2c1C(c1ccccn1)C1=C(CCCC1=O)N2 (centres undefined),0.2% (inactive)
8,c1ccc(CC2CNc3ccccc3CN2)cc1 (centres undefined),-7% (inactive)
9,CCOC(=O)N1CCN(C2=Nc3cccc4cccc2c34)CC1,58.5% (active)
10,NC(=O)c1cccc(N=Cc2cc(Cl)cc(Cl)c2O)c1,55.3% (active)
11,Cc1ccc(N=Cc2sc(O)c3ccccc23)c(C)c1,2.2% (inactive)
12,Cc1ccccc1CSCCC(=O)NCCc1ccccc1,-6.4% (inactive)
13,CC(C)(C)N(NC(=O)OCc1ccccc1)C(=O)c1ccccc1,2.3% (inactive)
14,Cc1cc(N2CCN(c3ccc([N+](=O)[O-])c4cccnc34)CC2)c2ccccc2n1,46.7% (inactive)
15,Cn1nnc2cc(C(=O)N3CCCCCC3)ccc21,0.1% (inactive)
16,Cc1cc(C)c(NC(=O)COC(=O)Cc2ccsc2)c(C)c1,-8.2% (inactive)
17,COc1ccccc1NC(=O)/C(C#N)=C/c1cc([N+](=O)[O-])ccc1N1CCCC1,-6.4% (inactive)
18,O=C(N/N=C/c1ccc(Br)o1)c1cccnc1,5.3% (inactive)
19,Cc1ccc(C)n1-c1ccc(C(=O)O)cc1,0.2% (inactive)
20,COc1ccc(NC(=S)Nc2ncccc2C)c(OC)c1,10.1% (inactive)
21,O=C(CCCn1c(=O)oc2ccccc21)NC1CCCCCC1,-6.9% (inactive)
22,Nc1nc(-c2ccc(-c3ccccc3)cc2)cs1,-2.8% (inactive)
